In the library only some 0.51% were active in any assay of this set; here they are far more common.
Rango-impB inh: Rango-importin beta binding inhibition | Q14974 | Rango CFP/YFP FRET sensor + importin beta, 45 min | Potency, µM (doses to about 92.2 µM) | 340,000 tested, 0.031% active | AID 540263; note: nearly all actives have a fitted effect of over 15% in size
Target sequence (Q14974 whole entry, looked up): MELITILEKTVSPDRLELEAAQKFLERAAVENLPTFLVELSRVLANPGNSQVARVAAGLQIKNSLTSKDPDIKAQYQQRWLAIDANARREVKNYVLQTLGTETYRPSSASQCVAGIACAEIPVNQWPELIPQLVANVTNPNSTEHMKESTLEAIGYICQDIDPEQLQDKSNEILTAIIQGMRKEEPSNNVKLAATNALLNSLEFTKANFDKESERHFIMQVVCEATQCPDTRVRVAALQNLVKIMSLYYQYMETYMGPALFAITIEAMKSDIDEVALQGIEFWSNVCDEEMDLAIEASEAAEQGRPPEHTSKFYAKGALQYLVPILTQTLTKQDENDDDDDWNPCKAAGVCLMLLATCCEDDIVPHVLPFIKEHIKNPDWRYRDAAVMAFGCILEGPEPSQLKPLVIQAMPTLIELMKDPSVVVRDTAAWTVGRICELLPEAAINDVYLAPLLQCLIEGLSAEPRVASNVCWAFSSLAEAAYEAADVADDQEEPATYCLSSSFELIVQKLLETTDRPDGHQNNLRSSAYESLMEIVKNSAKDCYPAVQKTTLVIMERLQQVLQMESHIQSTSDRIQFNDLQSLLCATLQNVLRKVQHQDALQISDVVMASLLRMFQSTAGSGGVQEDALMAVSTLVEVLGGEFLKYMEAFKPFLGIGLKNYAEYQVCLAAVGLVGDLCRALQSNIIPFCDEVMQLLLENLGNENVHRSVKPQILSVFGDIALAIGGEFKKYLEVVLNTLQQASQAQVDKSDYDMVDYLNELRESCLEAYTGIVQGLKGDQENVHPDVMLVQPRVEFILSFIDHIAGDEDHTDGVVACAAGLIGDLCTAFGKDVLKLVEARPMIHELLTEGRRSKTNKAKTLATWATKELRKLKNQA
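Inhibition scored from the CFP 486 nm/YFP 530 nm FRET ratio 45 min after adding 0.125 microM importin beta to 50 nM Rango biosensor preincubated 5 min with compound (room temperature, PBS with DTT, Tween-20, BSA). No-importin wells as positive control.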
MmCpn inh: M. maripaludis TRiC chaperonin inhibition; purified Mm-Cpn ATPase, ADP Transcreener TR-FRET; 330,000 tested, 0.031% active; AID 504842; Potency, µM (top dose mostly 76.9 µM), hits mostly inhibitors; active = well fitted curve in the direction sought with a large enough effect; inconclusive = small, poorly fitted or top-dose-only effect, or another doubt; inactive = no such curve, though single readings can be large; an effect the other way counts as inactive or inconclusive; note: nearly all actives have a fitted effect of over 80% in size
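TR-FRET (320 nm excitation; 590 and 665 nm emission) reports ADP made from 10 uM ATP by 25 nM enzyme; compounds were preincubated 10 min, reaction run 30 min, both at 37°C.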
CCT modulator: cytosolic chaperonin activity modulation. purified chaperonin ATPase assay, HTRF ADP detection, 30 min. activity change, % (concentration not given with the values), hits read low. 360,000 tested, 0.3% active; in the data active = activity change below about -30%
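ATPase activity: ADP formed was measured by HTRF Transcreener (665/615 nm ratio) after 30 min at 37 deg C with 10 uM ATP. Compounds screened at one 76 uM concentration against 40 or 20 nM TRiC in Tris pH 7.4/KCl/MgCl2/DTT buffer.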
Rango dissoc inh: inhibitors of RanGTP-induced Rango-importin beta complex dissociation. O95149+P62826. Biochemical FRET Rango-importin beta, RanGTP-induced dissociation. Potency, µM (titrated, usually from 46.1 µM). 340,000 tested, 0.071% active. AID 540253; note: nearly all actives have a fitted effect of over 45% in size
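Compounds preincubate 5 min with complex of recombinant Rango and importin beta in PBS with 1 mM DTT. Ran (0.6 uM) loaded with 2 mM GTP plus 0.2 uM RCC1 starts dissociation; FRET is recorded 45 min later.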
Integrin act MD: activators of alpha7 integrin expression for muscular dystrophy. Potency, µM (doses to about 38.3 µM), most hits filed as activators. 350,000 tested, 0.064% active. AID 624291. alpha7betagal myoblasts, beta-gal FDG fluorescence, 48 h; active = well fitted curve in the direction sought with a large enough effect; inconclusive = small, poorly fitted or top-dose-only effect, or another doubt; inactive = no such curve, though single readings can be large; an effect the other way counts as inactive or inconclusive; note: nearly all actives have a fitted effect of over 60% in size
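Alpha7betagal+/- myoblasts (passage 13) were plated 16-24 hr, then exposed to compounds (1:260 dilution of DMSO stock) for 48 hours at 37C. After MPER lysis, β-galactosidase reporter activity was read as FDG fluorescence (ex 480/em 540) after 30 minutes.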
Of the large screens only hits and unclear results are named; the others gave an inactive call. Unless noted, calls come from the whole dose curve.

Cc1ccc(NC(=O)c2sc3ncnc(N4CCN(c5ccccn5)CC4)c3c2C)c(C)c1	MmCpn inh inconclusive
Cc1ccc(NC(=O)/C=C/c2ccc([N+](=O)[O-])s2)c(C)c1	Rango-impB inh inconclusive, Rango dissoc inh inconclusive
COc1ccc(-c2nnc(SCC(=O)NC(C)c3ccccc3)o2)cc1 (stereo not drawn)	CCT modulator -50
CN1/C(=C/C=C/c2n(C)c3cc([N+](=O)[O-])c([N+](=O)[O-])cc3[n+]2C)C(C)(C)c2ccccc21	none (no result: Rango-impB inh, MmCpn inh, Rango dissoc inh)
O=c1[nH]c(Nc2ccccc2)cc2cc(Br)ccc12	Rango-impB inh inconclusive, Rango dissoc inh inconclusive (no result: MmCpn inh)
C=CCN1C(=O)/C(=C/N(C)C)S/C1=N\S(=O)(=O)c1cccs1	none (no result: Rango-impB inh, MmCpn inh, Rango dissoc inh)
N#Cc1ccc2c(c1)C[C@]1(CCCCN3C(=O)c4ccccc4C3=O)OC3=C(C(=O)OC4(CCCCC4)C3)C2O1	none (no result: Rango-impB inh, CCT modulator, Rango dissoc inh, Integrin act MD)
C#CCN(C[C@@H]1[C@@H](OC(=O)NCc2ccco2)[C@@H](OC(=O)NCc2ccco2)CN(C(=O)OC(C)C)N1C(=O)OC(C)C)S(=O)(=O)c1ccc(C)cc1	none (no result: Rango-impB inh, MmCpn inh, Rango dissoc inh)
COC(=O)C1=C(C)NC(=O)CC1c1cccc(Cl)c1Cl (stereo not drawn)	CCT modulator -30
CCN(CC)c1ccc(/C=N/NC(=O)c2cccc(N3CCCC3=O)c2)cc1	Rango-impB inh inconclusive, Rango dissoc inh 10µM
Cc1ccc(NC(=O)C2CCCN(S(=O)(=O)c3ccc4[nH]c(=O)ccc4c3)C2)cc1C (stereo not drawn)	none
CN(C)C(=S)NC(C)(C)C	MmCpn inh 45µM
CCOC(=O)c1csc(-c2ccc(COC(=O)c3ccccc3)o2)n1	none (no result: Rango-impB inh, MmCpn inh, Rango dissoc inh, Integrin act MD)
CCOc1ccc2[nH]cc(C(=O)N3CCN(C4CCCCC4)CC3)c(=O)c2c1	CCT modulator -57 (no result: MmCpn inh)
Cc1ccccc1N(CC(=O)NC1CCCC1)C(=O)CS(=O)CC(=O)Nc1ccc2c(c1)OCO2 (stereo not drawn)	none
Nc1nc(-c2ccccc2)cn1N	Rango-impB inh inconclusive, Rango dissoc inh 21µM
COc1ccc(NC(=O)CN(C)C(=O)CC2CCCC2)cc1	none
Cc1ccc(OCC(=O)N2CCN(S(=O)(=O)c3ccc4c(c3)OCCO4)CC2)c(C)c1	Integrin act MD 2µM
NC(=O)C1CCN(c2nc(-c3ccccc3)cs2)CC1	none (no result: Rango-impB inh, CCT modulator, Rango dissoc inh, Integrin act MD)
COc1ccc(NC(=O)Nc2ccc3c(c2)C(=O)N([C@H](C)CO)C[C@@H](C)[C@@H](CN(C)C(=O)C2CCCCC2)OCCCC[C@H](C)O3)cc1	none (no result: Rango-impB inh, MmCpn inh, Rango dissoc inh)
O=C(OCc1c(F)cccc1Cl)c1cnc2ccccc2n1	none
CCc1cccc(NC(=O)C2CCCN(S(=O)(=O)c3c(C)[nH]c(=O)[nH]c3=O)C2)c1 (stereo not drawn)	CCT modulator -41 (no result: MmCpn inh)
Cc1cc(C)c2nc(N3C(=O)C(O)=C(C(=O)c4ccco4)C3c3ccc(O)cc3)sc2c1 (stereo not drawn)	Rango-impB inh inconclusive, Rango dissoc inh 26µM
COc1ccccc1CC(=O)Nc1cc(C)ccn1	none
O=C(c1ccc2ncsc2c1)N1CCCCC1	CCT modulator -36
Cc1ccc(/C=C/C(=O)Nc2ccc([N+](=O)[O-])cc2)o1	none
O=C(OCc1c(F)cccc1Cl)c1cnccn1	CCT modulator -40
COc1ccc(NC(=O)N2CC(C)OC(C)C2)cc1OC (stereo not drawn)	none
CN(CC(=O)Nc1ccccc1Cl)C(=O)c1cc(C2CC2)nn1-c1ccccc1	CCT modulator -31
Oc1ccc(COCc2ccc(F)cc2)c2cccnc12	none (no result: Rango-impB inh, CCT modulator, Rango dissoc inh, Integrin act MD)
CCOc1ccccc1NC(=O)CNC(=O)Cc1ccccc1	CCT modulator -43
Cc1ccc(NC(=O)CS(=O)CC(=O)N(CC(=O)NC2CCCC2)c2cc(C)ccc2C)cc1 (stereo not drawn)	CCT modulator -93
CSc1nc(Sc2ccccc2Cl)c2ccccc2n1	Rango-impB inh inconclusive, CCT modulator -77
O=C(C1=C(O)C(=O)N(c2nc3ccc(Cl)cc3s2)C1c1ccco1)c1ccco1 (stereo not drawn)	Rango-impB inh inconclusive, Rango dissoc inh 16µM
O=C1c2cccc([N+](=O)[O-])c2C(=O)N1c1cccnc1	none

High-throughput results deposited in PubChem by National Center for Advancing Translational Sciences (NCATS).
